Assay [1] relates to Plasmodium falciparum Sir2 (PF13_0152, Sir2A). Put plainly: pfSir2 binders on small-molecule microarrays, primary screen, biochemical, small-molecule microarray, 635 nm fluorescence (AID 1098).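 Note: score merges spot fluorescence intensity with its signal-to-noise ratio.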 The following applies: small-molecule microarray binding, fluorescence 635 nm; higher = more signal.
Assay [2] in a line: small-molecule microarray binders of probe aDKK1, primary screen, biochemical, biotinylated probe, 635/667 nm fluorescence (AID 1099).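 Note: score merges 667nm spot fluorescence with signal to noise across triplicate slides; reference of the scale not given here.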 Conditions: higher = more signal.
Assay [3] is described as follows: small-molecule microarray binders of probe aCHRDL2, primary screen, biochemical, biotinylated probe, 635/667 nm fluorescence (AID 1100). Conditions: higher = more signal.
Assay [4] in a line: splicing luciferase reporter signal modulators, primary screen, spliceosome inhibition project, cell-based, HEK293, splice +/- reporter (AID 1101).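 Note: HEK293 cells carrying a splicing-competent luciferase reporter gene; test concentration not given here.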 Conditions: luminescence, 24 h, higher = more signal, called active from +8 up or from −8 down. A general note: A reporter such as luciferase makes a cellular process visible.
Assay [5] addresses Fibroblast growth factor 10 (Homo sapiens) (UniProt O15520). As to the kind of experiment: FGF10 binders on small-molecule microarrays, primary screen, biochemical, small-molecule microarray, 635 nm fluorescence (AID 1102). The following applies: FGF10 binding, fluorescence 635 nm, higher = more signal.
For assay [6], the system named is glycogen synthase kinase-3 (GSK3A per assay name; protocol says GSK3B). As to the kind of experiment: GSK3 binders on small-molecule microarrays, primary screen, biochemical, small-molecule microarray, 635 nm fluorescence, GSK3A (AID 1103). Note: the record names both GSK3A and GSK3B. Conditions: small-molecule microarray binding, fluorescence 635 nm; higher = more signal.
Assay [7] addresses Epidermal growth factor receptor (Homo sapiens) (UniProt P00533). As to the kind of experiment: EGFR binders on small-molecule microarrays, primary screen, biochemical, small-molecule microarray, 635 nm fluorescence (AID 1104).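 Note: score merges 667 nm emission intensity with spot signal to noise over triplicate slides.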 Conditions: EGFR binding, higher = more signal.
In assay [8] the target is Follistatin-related protein 3 (Homo sapiens) (UniProt O95633). Put plainly: FSTL3 binders on small-molecule microarrays, primary screen, biochemical, small-molecule microarray, 635 nm fluorescence (AID 1105).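 Note: score merges emission near 667 nm and signal to noise per printed spot across three slides.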 The following applies: FSTL3 binding, higher = more signal.
Sequence of Follistatin-related protein 3 (Homo sapiens) (O95633 whole entry, looked up): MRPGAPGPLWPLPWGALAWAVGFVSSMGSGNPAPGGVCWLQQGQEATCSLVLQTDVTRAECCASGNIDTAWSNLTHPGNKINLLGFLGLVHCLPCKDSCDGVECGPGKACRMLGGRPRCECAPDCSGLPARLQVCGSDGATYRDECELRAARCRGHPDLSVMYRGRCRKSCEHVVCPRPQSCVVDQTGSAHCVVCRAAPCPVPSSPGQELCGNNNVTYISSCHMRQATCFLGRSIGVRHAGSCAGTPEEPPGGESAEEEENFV
Assay [9] addresses Dickkopf-related protein 1 (Homo sapiens) (UniProt O94907). As to the kind of experiment: DKK1 binders on small-molecule microarrays, primary screen, biochemical, small-molecule microarray, 635 nm fluorescence scan (AID 1106).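 Note: score merges emission near 667 nm with signal to noise over three replicate slides.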 Conditions: DKK1 binding, higher = more signal.
Assay [10] deals with Inhibin beta A chain (activin A). Put plainly: INHBA (activin A) binders on microarrays, primary screen, biochemical, small-molecule microarray, 635 nm fluorescence scan (AID 1107).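 Note: mouse activin A protein probed at 4.33 µg/mL on printed slides; score merges bound-protein fluorescence near 667 nm with spot signal-to-noise.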 Conditions: small-molecule microarray binding, higher = more signal.

This note sets out measurements from PubChem BioAssay.

The source made the active and inactive calls.

Sequence of Fibroblast growth factor 10 (Homo sapiens) (O15520 whole entry, looked up): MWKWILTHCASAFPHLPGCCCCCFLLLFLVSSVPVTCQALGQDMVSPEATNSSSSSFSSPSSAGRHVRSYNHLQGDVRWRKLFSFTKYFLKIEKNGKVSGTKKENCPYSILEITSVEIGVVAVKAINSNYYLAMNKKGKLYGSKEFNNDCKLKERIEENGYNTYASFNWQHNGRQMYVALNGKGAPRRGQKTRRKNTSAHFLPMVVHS
Sequence of Epidermal growth factor receptor (Homo sapiens) (P00533 whole entry, looked up): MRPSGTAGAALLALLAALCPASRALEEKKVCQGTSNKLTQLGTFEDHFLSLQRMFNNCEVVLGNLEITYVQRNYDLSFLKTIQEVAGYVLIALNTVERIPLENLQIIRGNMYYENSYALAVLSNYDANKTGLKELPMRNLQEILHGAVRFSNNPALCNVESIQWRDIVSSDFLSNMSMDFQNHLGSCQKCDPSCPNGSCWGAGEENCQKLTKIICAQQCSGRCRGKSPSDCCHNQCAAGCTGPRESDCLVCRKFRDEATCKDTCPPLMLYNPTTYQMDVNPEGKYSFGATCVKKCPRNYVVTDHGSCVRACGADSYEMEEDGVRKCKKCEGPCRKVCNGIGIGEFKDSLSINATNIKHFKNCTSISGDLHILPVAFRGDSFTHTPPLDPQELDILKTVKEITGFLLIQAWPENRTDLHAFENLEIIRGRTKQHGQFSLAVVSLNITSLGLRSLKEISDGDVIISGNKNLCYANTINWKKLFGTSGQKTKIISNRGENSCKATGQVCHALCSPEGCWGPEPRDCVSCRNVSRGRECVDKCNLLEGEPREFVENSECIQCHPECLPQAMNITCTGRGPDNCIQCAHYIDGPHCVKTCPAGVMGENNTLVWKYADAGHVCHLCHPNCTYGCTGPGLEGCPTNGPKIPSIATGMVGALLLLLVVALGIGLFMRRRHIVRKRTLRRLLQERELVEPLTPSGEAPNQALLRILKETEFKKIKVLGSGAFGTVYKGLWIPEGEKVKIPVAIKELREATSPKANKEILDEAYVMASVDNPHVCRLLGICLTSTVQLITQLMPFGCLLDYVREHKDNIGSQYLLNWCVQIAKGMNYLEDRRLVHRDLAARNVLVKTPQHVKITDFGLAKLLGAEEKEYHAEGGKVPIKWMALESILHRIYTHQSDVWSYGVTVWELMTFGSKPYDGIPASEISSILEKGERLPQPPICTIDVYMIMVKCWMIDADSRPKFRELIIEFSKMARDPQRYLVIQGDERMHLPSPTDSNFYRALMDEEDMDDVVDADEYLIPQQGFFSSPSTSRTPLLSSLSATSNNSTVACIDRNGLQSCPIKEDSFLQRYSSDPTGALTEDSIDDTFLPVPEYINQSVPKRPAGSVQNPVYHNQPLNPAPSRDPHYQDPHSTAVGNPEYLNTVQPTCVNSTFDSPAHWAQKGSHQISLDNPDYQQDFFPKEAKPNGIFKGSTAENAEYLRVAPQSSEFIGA
Sequence of Dickkopf-related protein 1 (Homo sapiens) (O94907 whole entry, looked up): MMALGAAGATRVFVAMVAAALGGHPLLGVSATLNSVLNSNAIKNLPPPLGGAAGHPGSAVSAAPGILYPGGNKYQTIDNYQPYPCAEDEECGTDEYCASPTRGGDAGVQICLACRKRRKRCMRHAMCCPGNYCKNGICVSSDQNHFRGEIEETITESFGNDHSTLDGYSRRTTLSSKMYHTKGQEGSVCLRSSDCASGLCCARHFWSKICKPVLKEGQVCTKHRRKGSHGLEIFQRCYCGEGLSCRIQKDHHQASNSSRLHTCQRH

In the case of `COC(=O)[C@]1(CCC(=O)OC(C)(C)C)N=C(c2ccc(OCCCO)cc2)O[C@@H]1c1ccccc1CN=[N+]=[N-]`, the composite z-score in [1] was 1.09; in assay [2], 1.09; in [3], 1.07; in [5], 0.432; in [6], -0.109; in [7], -0.843. For the same molecule, the figures for the composite z-score in assay [8], in assay [9] and in assay [10] were -0.307, -0.696 and 0.26, respectively. Further, in [4], the z-score is -1.03 (inactive).

In the case of `COc1ccc(CCNC(=O)[C@@H]2c3ccccc3C(=O)N(Cc3ccccc3Cl)[C@H]2c2ccc(CO)cc2)cc1`, the composite z-score in assay [1] is 0.489; in [2], 0.235; in assay [3] it was 0.602; in assay [5], 0.212; in assay [6], 0.412; in [7], -0.0373. The figures for the composite z-score in [8], in [9] and in assay [10] were -0.182, 0.0477 and 0.674, respectively. In assay [4], the z-score is -0.153 (inactive).

For `C[C@H]1NC(=O)[C@@]23C(=O)N[C@@H](Cc4ccccc4)C2[C@H](C)[C@@]2(C)O[C@H]2C3/C=C/C/C=C\CNC(=O)[C@@H]2CCCN2C1=O` (stereo not given in full), the composite z-score in [1] is 0.466; in [2] it was -0.192; in assay [3], -0.575; in [5] it was 0.861; in assay [6], 0.365; in assay [7], 0.283. The composite z-score in [8] was 0.891; in assay [9], 0.296; in assay [10], 0.947. Further, in [4], the z-score is 0.856 (inactive).

On to `CCC(CC)C(O)C1C=CC2C(=O)NC(=O)C2N1Nc1ccc(Cl)cc1Cl` (stereo not given), for which the composite z-score in assay [1] is 1.28; in assay [2] it was 0.921; in assay [3] it was 1; in assay [5], 0.626; in assay [6], 0.451; in assay [7], -0.304. Also, the composite z-score in assay [8] was 0.934; in [9] it was -0.267; in assay [10] it was 0.764. Further, the z-score in [4] is 1.6 (inactive).

Take `CC1CC/C=C\[C@H]2OC34C=CCN(C(C)(C)C)C(=O)[C@H]3N(C(C)CO)C(=O)[C@@H]4C2C(=O)O1` (stereo not given in full): the composite z-score in [1] is -1.24; in assay [2] it was -0.366; in [3], -0.266; in assay [5], -0.443; in assay [6] it was -0.948; in assay [7] it was -0.698. Moreover, the results for the composite z-score in [8], in assay [9] and in assay [10] were -0.268, -0.007 and 1.28, respectively. Besides, in assay [4], the z-score was 1.11 (inactive).

Turning to `C[C@H]1C2[C@H](Cc3ccccc3)NC(=O)[C@]23C(=O)N[C@H](Cc2ccccc2)C(=O)N2CCC[C@H]2C(=O)NC/C=C\C/C=C/C3[C@@H]2O[C@]12C` (stereo not given in full), the composite z-score is 0.901 in [1]; -0.0646 in [2]; -0.19 in [3]; 0.428 in assay [5]; -0.298 in assay [6]; -0.0282 in assay [7]. Also, the results for the composite z-score in assay [8], in [9] and in assay [10] were 0.801, 0.299 and 0.946, respectively. Also, the z-score in assay [4] is -0.925 (inactive).

As to `O=C1O[C@H](c2ccccc2)[C@H](c2ccccc2)N2[C@H]1[C@@H](C(=O)N1CCCCCCC1)[C@]1(C(=O)Nc3ccc(C#CC4=CCCCC4)cc31)[C@H]2c1ccc(OCCO)cc1`, the composite z-score was 1.87 in [1]; 2.63 in assay [2]; 1.36 in [3]; 1.46 in [5]; 1.36 in assay [6]; 1.68 in assay [7]. The values for the composite z-score in [8], in [9] and in assay [10] were 1.66, 2.4 and 1.88, respectively. Also, the z-score in [4] was -1.68 (inactive).

Turning to `COc1ccc(C#Cc2ccc3c(c2)[C@]2(C(=O)N3)[C@H](c3ccccc3OCCO)N3[C@H](c4ccccc4)[C@H](c4ccccc4)OC(=O)[C@H]3[C@@H]2C(=O)Nc2nc3ccccc3s2)cc1`, the composite z-score in assay [1] is 1.64; in assay [2], -0.0008; in assay [3] it was -0.197; in [5], 1.09; in assay [6], 1.31; in assay [7] it was 0.589. The figures for the composite z-score in [8], in assay [9] and in [10] were 1.27, 0.62 and 0.322, respectively. The z-score in assay [4] was -1.11 (inactive).

For the molecule `CCCC=C(CCC)[C@@H](NC(=O)c1cccs1)c1ccc(C(F)(F)F)cc1`, the composite z-score is 0.119 in [1]; 0.607 in [2]; 0.406 in assay [3]; 0.36 in [5]; 1.25 in assay [6]; 0.569 in [7]. In addition, the composite z-score in assay [8] is 0.857; in assay [9] it was -0.568; in assay [10], 0.454. Moreover, the z-score in [4] is -2.16 (inactive).

As for `[N-]=[N+]=NCc1ccccc1C[C@]1(C(N)=O)COC(c2ccc(OCCCO)cc2)=N1`, the composite z-score in assay [1] was 0.806; in [2], 1.13; in assay [3] it was 1.36; in [5] it was 0.23; in assay [6] it was 0.812; in assay [7] it was -1.04. Also, the figures for the composite z-score in assay [8], in assay [9] and in [10] were -0.0511, -0.2 and 0.636, respectively. Moreover, in assay [4], the z-score is -1.52 (inactive).

As to `CC(=O)NCCCC[C@@H]1NC(=O)[C@@H]2C[C@H](C(=O)NCCCCCNC(=O)CS)[C@H](c3cccc(OCCO)c3)N2C1=O`, the composite z-score is 1.16 in [1]; -0.394 in [2]; -0.155 in [3]; 0.0349 in assay [5]; -0.0868 in [6]; 0.724 in assay [7]. Also, the values for the composite z-score in assay [8], in assay [9] and in assay [10] were 1.07, 1.11 and 0.337, respectively. In assay [4], the z-score was -2.01 (inactive).

With `COc1ccc(C(=O)Nc2ccc(CN3C(=O)[C@]4(O[C@H](CCO)[C@@H]([Si](C)(C)c5ccc(OC)cc5)[C@@H]4C)c4ccccc43)cc2)cc1`, the composite z-score in assay [1] was 1.21; in [2], -0.122; in assay [3] it was 0.326; in [5] it was 0.708; in assay [6], 0.762; in [7], 0.231. Further, the values for the composite z-score in assay [8], in assay [9] and in assay [10] were 1.02, 0.241 and 1.3, respectively. For the same molecule, the z-score in assay [4] was -3.38 (inactive).
